In the library only some 13% were active in any assay of this set; here they are far more common.
USP8 inh = inhibitors of human USP8 deubiquitinase; P40818; purified USP8, Ub-rhodamine cleavage fluorescence, 30 min; inhibition, % at 20 µM; 47,000 compounds, 4.2% hits; AID 1645853
UCHL1 inh = inhibitors of human UCHL1 deubiquitinase. P09936. purified UCHL1, Ub-rhodamine cleavage fluorescence. inhibition, % at 20 µM. 47,000 compounds, 0.2% hits. AID 1645859
Target sequence (P09936 whole entry, looked up): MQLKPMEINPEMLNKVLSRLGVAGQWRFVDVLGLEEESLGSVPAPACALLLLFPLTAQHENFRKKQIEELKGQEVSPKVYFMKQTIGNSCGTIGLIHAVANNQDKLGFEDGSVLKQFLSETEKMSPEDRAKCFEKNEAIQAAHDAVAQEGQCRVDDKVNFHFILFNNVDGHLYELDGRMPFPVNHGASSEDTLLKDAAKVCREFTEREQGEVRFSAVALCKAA
USP17 inh = blocks human USP17 ubiquitin-rhodamine cleavage; 47,000 compounds, 6.5% hits; purified USP17, Ub-rhodamine cleavage fluorescence, 3 h; inhibition, % at 50 µM; AID 1645855
USP30 inh = inhibitors of human USP30 deubiquitinase. Q70CQ3. purified USP30, Ub-rhodamine cleavage fluorescence. inhibition, % at 25 µM. 47,000 compounds, 5.3% hits. AID 1645860
USP10 block = human USP10 deubiquitinase inhibition; Q14694; purified USP10, Ub-rhodamine fluorescence, 60 min; inhibition, % at 20 µM; 47,000 compounds, 1.1% hits; AID 1645856
USP7 block = human USP7 deubiquitinase inhibition. Q93009. purified USP7, Ub-rhodamine cleavage fluorescence. inhibition, % at 20 µM. 47,000 compounds, 0.3% hits. AID 1645854
Numbers stand for hits; 0 = inactive; - = not tested or not shown. No stated cut-off is given here; in the data, active means inhibition above about 30%; inactive means the rest.

SMILES | USP8 inh | UCHL1 inh | USP17 inh | USP30 inh | USP10 block | USP7 block
O=C(C1CCCCC1)N1CCC2(CC1)CNCc1ccccc12 | 0 | 0 | 0 | - | 0 | 0
Cc1ccc(NC(=O)Nc2nnc(CC(=O)N3CCOCC3)s2)cc1C | 0 | 0 | 0 | 0 | 0 | 0
O=C(NCc1ccc(F)cc1)c1nnc(Cc2ccc(Cl)cc2)o1 | 0 | 0 | 0 | 0 | 0 | 0
CCc1ccc(C2CN3C(=O)N(c4ccccc4C)C(=O)[C@]3(C)c3[nH]c4ccccc4c32)cc1 (some centres not stated) | 0 | 0 | - | 0 | 0 | 0
COc1ccc2nc(NC(=O)CCc3nnc(-c4ccc(C)cc4)o3)sc2c1 | 0 | 0 | 0 | 0 | 0 | 0
COc1cc(NC(=O)Cn2nc(-c3ccc(F)cc3)ccc2=O)ccc1-n1cnnn1 | 39 | 0 | 79 | 43 | 51 | 0
COc1ccccc1CNC(=O)C1(c2cccc(F)c2)CCCC1 | 0 | 0 | 0 | 0 | 0 | 0
Cn1cc(-c2cnc(-c3cccc(F)c3)nc2)cc1C(=O)NCc1cccnc1 | 0 | 0 | 51.5 | 0 | 0 | 0
Cc1ccc(-c2nc(NC(=O)COc3cc(C)cc(C)c3)no2)cc1 | 0 | 0 | 0 | 0 | 0 | 0
COc1ccc(-c2noc([C@@H]3C[C@H](NC(=O)c4ccccc4)CN3C)n2)cc1 | 0 | 0 | 0 | 0 | 0 | 0
O=C(Cc1ccccc1F)N1CCC(c2[nH]nc3nccnc23)CC1 | 0 | 0 | 0 | 0 | 0 | 0
O=C(Nc1ncc2c(n1)CC(c1ccc(Cl)cc1)CC2=O)c1ccco1 (configuration not stated) | 0 | 0 | 0 | 0 | 0 | 0
COc1ccc(NC(=O)CC(C)CC(=O)Nc2ccc(C(C)C)cc2)c(OC)c1 (configuration not stated) | 0 | 0 | 46 | 0 | 0 | 0
Cc1c(N2CCN(S(=O)(=O)c3ccc(F)c(F)c3)CC2)c(=O)n(C)c(=O)n1C | 0 | 0 | 43.6 | 36.6 | 0 | 0
Cc1ccccc1C(=O)N1CCC2(CC1)OCCN2S(=O)(=O)c1ccccc1 | 0 | 0 | 0 | 0 | 0 | 0
Cc1ccc(C(=O)N2CCC3(CC2)CC2(CO3)Nc3ccccc3-n3cccc32)cn1 (configuration not stated) | 67 | 0 | 0 | 0 | 0 | 0
O=C1CC(NS(=O)(=O)c2ccc3ccccc3c2)CN1c1cccc(F)c1 (configuration not stated) | 0 | 0 | 54.5 | 0 | 0 | 0
CCc1ccc(C(=O)COc2ncnc3sc(C)c(C)c23)cc1 | 0 | 0 | 0 | 0 | 0 | 0
O=C1C=C(O)c2c(O)cc(O)cc2C1=O | 82.0 | 94.4 | 99.4 | 99.6 | 79.0 | 85.0
O=C(Cn1cnc2sc3c(c2c1=O)CCC3)N1CCc2ccccc21 | 48.2 | 0 | 0 | 0 | 0 | 0
CC(=O)c1cccc(NC(=O)CN2C(=O)CCc3ccccc32)c1 | 0 | 0 | 0 | 0 | 0 | 0
CC1CC(=O)Nc2cc(S(=O)(=O)Nc3ccc(F)cc3F)ccc2S1 (configuration not stated) | 0 | 0 | 0 | 0 | 0 | 0
Cc1ccc(Nc2nc(O)c(CC(=O)Nc3ccc(C)cc3C)s2)cc1 | 45.9 | 0 | 36.7 | 0 | 38.3 | 0
COc1cccc(OCC(=O)NCC(c2ccc3c(c2)CCCN3C)N2CCCCC2)c1 (configuration not stated) | 0 | 0 | 0 | 0 | 0 | 0
Cc1ccc(NC(=O)Cn2c(Nc3cccc(C)c3)nc(C)cc2=O)cc1 | 0 | 0 | 35.8 | 57.9 | 0 | 0
SMILES | USP8 inh | UCHL1 inh | USP17 inh | USP30 inh | USP10 block | USP7 block
Cc1ccc2[nH]c3c(=O)n(Cc4cccnc4)cnc3c2c1 | 0 | 0 | 34.3 | 0 | 0 | -
CS(=O)(=O)c1ccc(NC(=O)C2CN(c3nc4c(F)cccc4s3)C2)cc1 | 0 | 0 | 55 | 0 | 0 | 0
O=C(Cn1c(=O)n(CCC(=O)N2CC=C(c3ccccc3)CC2)c(=O)c2ccccc21)NCc1ccco1 | 51.2 | 0 | 63.4 | 0 | 0 | 0
CCc1ccccc1NC(=O)C1CCCN(c2nc(-c3ccc(OC)cc3)no2)C1 (configuration not stated) | 0 | 0 | 0 | 0 | 0 | 0
COc1ccc(-c2noc([C@@H]3C[C@H](NC(=O)Nc4ccc(C)cc4)CN3C)n2)cc1 | 0 | 0 | 0 | 42 | 0 | 0
CCN(CCCNS(=O)(=O)c1cccc2cccnc12)c1ccccc1 | 0 | 0 | 0 | 0 | 0 | 0
Cc1ccc(CNc2nc(Nc3ccc(F)cc3)c3cnn(C)c3n2)cc1 | 0 | 0 | 0 | 0 | 0 | 0
Cc1ccc(-c2nc(NC(=O)COc3ccc(Cl)cc3)no2)cc1 | 93 | 0 | 93 | 0 | 65 | 64
Cc1ccc(NC(=O)c2[nH]c(C)c(S(=O)(=O)N3CCOCC3)c2C)cc1 | 0 | 0 | 0 | 0 | 0 | 0
Clc1ccc(C2=Nc3cc(Cl)ccc3OC2)cc1 | 56.4 | 0 | 0 | 0 | 0 | 0
O=C1CN(C(=O)CC2CCCCC2)C(c2ccccc2)c2cc(Cl)ccc2N1 (configuration not stated) | 34 | 0 | 0 | 43 | 0 | 0
CCOc1cccc(C2c3c(oc4ccc(C)cc4c3=O)C(=O)N2CCN2CCOCC2)c1 (configuration not stated) | 40.0 | 0 | 0 | 0 | 0 | 0
COc1ccc(CC(=O)N2CCN(c3ccc(-n4cccn4)nn3)CC2)cc1 | 0 | 0 | 0 | 34 | 0 | 0
COc1ccc(NC(C)C(=O)N2CC(=O)Nc3ccccc32)cc1 (configuration not stated) | 0 | 0 | 0 | 0 | 0 | 0
COc1cc(C(=O)Nc2ccc3nccnc3c2)cc(OC)c1OC | 0 | 0 | 0 | 0 | 0 | 0
Cc1ccc2[nH]c3c(=O)n(Cc4ccc(N(C)C)cc4)cnc3c2c1 | 88.3 | 0 | 0 | 0 | 0 | 0
COc1ccc(-c2nnn(CC(=O)N(Cc3ccc4c(c3)OCO4)C(C)C(=O)NCC3CCCO3)n2)cc1OC (configuration not stated) | 0 | 0 | 0 | 0 | 0 | 0
Clc1ccc(-c2cnc3sc(NCCc4ccccn4)nn23)cc1 | 0 | 0 | 0 | 0 | 0 | 0
O=C(CN1CCc2[nH]c3c(F)c(Cl)ccc3c(=O)c2C1)NCc1ccc2c(c1)OCO2 | 0 | 0 | 45.7 | 32.4 | 0 | 0
O=C(Nc1ccc(Cl)cc1)C1CCCN(c2ncnc3nc[nH]c23)C1 (configuration not stated) | 0 | 0 | 39 | 0 | 0 | 0
COc1ccc(C(=O)NCc2nnc(SCC(=O)Nc3ccc(C)c(Cl)c3)o2)cc1 | 0 | 0 | 0 | 0 | 0 | 0
COc1ccc(NC(=O)c2ccc3c(c2)C2C4CCC(C4)C2C(c2ccccc2)N3)cc1 (configuration not stated) | 0 | 0 | 0 | 39.0 | 0 | 0
Cc1ccccc1Cn1cc(C(=O)O)c(S(=O)(=O)N2CCCCC2)n1 | 0 | 0 | 0 | 0 | 0 | 0
CC(=O)c1cccc(S(=O)(=O)N2CC(c3nc4ccc(C)cc4[nH]3)C2)c1 | 0 | 0 | 0 | 0 | 0 | 0
COc1ccc(NC(=O)CSc2ncnc3c2oc2ccccc23)c(OC)c1 | 0 | 0 | 32 | 0 | 0 | 0
